SARS PLpro yeast = qHTS of Yeast-based Assay for SARS-CoV PLP | S. cerevisiae expressing SARS-CoV PLpro, growth rescue | Potency, µM (highest dose often 32.9 µM), inactives show top-dose activity, positive = growth rescue, actives largely listed as activators | 330,000 compounds, 0.19% hits | AID 485353, 2010; calls by dose curve; note: 0% is about no effect; nearly all actives have a fitted effect of over 55% in size
Sm TGR block = qHTS Assay for the Inhibitors of Schistosoma Mansoni Peroxiredoxins; Schistosoma mansoni thioredoxin glutathione reductase (TGR), Q962Y6; purified TGR, DTNB reduction, TNB absorbance 405 nm; Potency, µM (titrated, usually from 114 µM), for inactives: top-dose activity change, negative = inhibition, most hits filed as inhibitors; 360,000 compounds, 3% hits; note: % is set by controls: 0 for no effect and ±100 for the full control effect; nearly all actives have a fitted effect of over 60% in size
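First, TGR (20 nM dispensed) and NADPH were mixed with compound. Second, a 15 min room-temperature incubation followed. Third, further NADPH and then DTNB were added to start the reaction. Finally, TNB absorbance was monitored kinetically.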
Tb PYK inh = qHTS of Trypanosoma Brucei Inhibitors; TbPYK enzyme, Kinase-Glo Plus ATP luminescence, 45 min; Potency, µM (top dose mostly 76.8 µM), for the others: at the top dose activity, negative = inhibition, hits mostly inhibitors; 410,000 compounds, 0.12% hits; AID 624173, 2012; note: % is set by controls: 0 for no effect and ±100 for the full control effect; nearly all actives have a fitted effect of over 50% in size
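Activity of T. brucei pyruvate kinase was followed by Kinase-Glo Plus luminescence after the enzyme reacted 45 min at room temperature with 130 uM ADP (final) and substrate. Test compounds were added before ADP at multiple concentrations.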
NS1 function inh = qHTS Assay for Inhibitors of Influenza NS1 Protein Function | Potency, µM (titrated, usually from 46.1 µM), without a hit: top-dose activity, positive = more growth | 270,000 compounds, 0.4% hits | AID 2326, 2010; calls by dose curve; note: actives are rising curves; nearly all actives have a fitted effect of over 50% in size
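Read-out: OD600 growth recovery of NS1-expressing budding yeast. Cells grown overnight at 30C in -URA glucose medium, washed, resuspended and diluted 1:100 in 2% galactose assay medium, pH 6.0. Same strain lacking NS1 served as positive control.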
LmPK inhibitor = qHTS Assay for Inhibitors of Leishmania Mexicana Pyruvate Kinase (LmPK). purified LmPK, Kinase-Glo ATP luminescence, 1 h. Potency, µM (doses to about 57.5 µM), without a hit: at the highest dose activity change, negative = inhibition, actives largely listed as inhibitors. 290,000 compounds, 0.37% hits. AID 1721, 2009; note: % is set by controls: 0 for no effect and ±100 for the full control effect
Target sequence (Q27686 whole entry, looked up): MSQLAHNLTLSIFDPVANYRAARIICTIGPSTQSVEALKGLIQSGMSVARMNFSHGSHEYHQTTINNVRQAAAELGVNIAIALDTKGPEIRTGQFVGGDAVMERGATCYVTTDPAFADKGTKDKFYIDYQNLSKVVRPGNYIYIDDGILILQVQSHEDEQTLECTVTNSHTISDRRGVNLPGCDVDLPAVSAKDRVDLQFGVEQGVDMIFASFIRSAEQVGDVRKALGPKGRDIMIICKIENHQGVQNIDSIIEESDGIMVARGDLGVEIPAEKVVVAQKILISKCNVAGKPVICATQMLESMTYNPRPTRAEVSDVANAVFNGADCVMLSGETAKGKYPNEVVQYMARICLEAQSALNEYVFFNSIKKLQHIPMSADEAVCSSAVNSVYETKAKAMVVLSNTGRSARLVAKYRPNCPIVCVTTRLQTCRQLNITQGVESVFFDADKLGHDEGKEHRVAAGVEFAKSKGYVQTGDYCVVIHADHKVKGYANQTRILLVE
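0.1 nM LmPK, 0.5 mM PEP, 0.1 mM ADP; 50 mM imidazole pH 7.2, 7 mM MgCl2, 50 mM KCl; 1 h RT. Kinase-Glo luminescence readout, normalized to no-enzyme (full inhibition) and uninhibited wells.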
RE007 growth inh = qHTS Assay for Inhibitors of the HIV-1 protein Vpr; Potency, µM (titrated, usually from 92.2 µM), without a hit: at the top dose activity change, negative = less growth, actives largely listed as inhibitors; AID 651644, 2012; 360,000 compounds, 0.21% hits; S. pombe RE007 Vpr strain, BacTiter-Glo ATP luminescence, 24 h; active = well fitted falling curve with a large enough effect; inconclusive = small, poorly fitted or top-dose-only effect; inactive = no such curve, though single readings can be large or run the other way; note: % is set by controls: 0 for no effect and ±100 for the full control effect; nearly all actives have a fitted effect of over 50% in size
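Fission yeast RE007 carrying one integrated HIV-1 vpr copy, seeded at OD 0.01 in PMG+AL medium with 23 nL pinned compound. Grown 24 h at 30 degrees; viability read by BacTiter-Glo luminescence after 5 min.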
* hit, by the source's call; [ ] = another dose, or the depositor's remark. In the library only some 3.3% were active in any assay of this set; here they are far more common. Unless noted, calls come from the whole dose curve; as a rule, active = well fitted curve in the direction sought with a large enough effect; inconclusive = small, poorly fitted or top-dose-only effect, or another doubt; inactive = no such curve, though single readings can be large; an effect the other way counts as inactive or inconclusive. Potency is the fitted concentration of half-maximal effect.

Cn1nnc(NC(=O)/C=C/c2ccco2)n1 was read as SARS PLpro yeast 4%, Sm TGR block 8.9µM*, Tb PYK inh 1%, NS1 function inh 8%, LmPK inhibitor -10% and RE007 growth inh -10%.
Screening CCCN(CCC)C(=O)Cn1c(=O)n(CCCCCC(=O)NCc2ccccc2Cl)c(=O)c2sccc21 returned Sm TGR block 11% and Tb PYK inh 0%.
For CCn1c(Cc2c(C)[nH]c3ccccc23)nnc1SCC(N)=O the results were SARS PLpro yeast -4%, Sm TGR block 45µM*, Tb PYK inh -12%, NS1 function inh -1%, LmPK inhibitor -8% and RE007 growth inh -3%.
Screening COc1ccccc1CNC(=O)c1ccc(-c2nc(CS(=O)c3ccc(C)cc3)c(C)o2)cc1 (stereo not drawn) returned Sm TGR block 13µM* and Tb PYK inh -11%.
Cn1cccc1C(=O)N1CCC[C@@]2(CCN(C(=O)Nc3cccc(F)c3)C2)C1 was read as Tb PYK inh 0%.
For N#CC1=C(N)OC2=C(CN(Cc3ccccc3)C/C2=C\c2cccnc2)C1c1cccnc1 (stereo not drawn) the results were SARS PLpro yeast 0%, Sm TGR block 22µM*, Tb PYK inh 0%, NS1 function inh 8%, LmPK inhibitor 1% and RE007 growth inh 17%.
Screening O=C(N/N=C/c1ccc(-c2cccc(C(F)(F)F)c2)o1)c1cccc(F)c1 returned SARS PLpro yeast -17%, Sm TGR block -20%, Tb PYK inh -3%, NS1 function inh 6%, LmPK inhibitor 4% and RE007 growth inh -26%.
Screening Cc1sc2ncn(CC(=O)N3CCN(c4ccccc4F)CC3)c(=O)c2c1S(=O)(=O)N1CCC(C)CC1 returned Sm TGR block 3% and Tb PYK inh 0%.
c1csc(-c2nc3ccccc3[nH]2)c1 was read as SARS PLpro yeast -49%, Sm TGR block -25%, Tb PYK inh 1%, NS1 function inh -37%, LmPK inhibitor inconclusive and RE007 growth inh -8%.
For CN(C)CCC=C1c2ccccc2C(C)(C)c2ccccc21 the results were Tb PYK inh -7%.
For Cc1nn(CC(=O)NC2C(=O)N3C(C(=O)O)=C(CSc4nnnn4C)CSC23)cc1Br (stereo not drawn) the results were SARS PLpro yeast -3%, Sm TGR block 20µM*, Tb PYK inh -1%, LmPK inhibitor 21% and RE007 growth inh 0%.
`Cc1cc(S(=O)(=O)ON2C(=O)c3ccccc3C2=O)ccc1F` gave SARS PLpro yeast -10%, Sm TGR block 0.79µM*, Tb PYK inh 0%, NS1 function inh 0%, LmPK inhibitor inconclusive and RE007 growth inh -7%.
For CCN(CC)C(=O)C(=O)c1cn(CC(=O)N2CCc3ccccc3C2)c2ccccc12 the results were SARS PLpro yeast 2%, Sm TGR block 45µM*, Tb PYK inh -2%, LmPK inhibitor 2% and RE007 growth inh 8%.
For Cc1ccc(-c2cc(-c3ccccc3Cl)c(C#N)c(N)n2)o1 the results were SARS PLpro yeast -32%, Sm TGR block inconclusive, Tb PYK inh -18%, NS1 function inh -42%, LmPK inhibitor 0% and RE007 growth inh -1%.
For CC1=N/C(=C/c2cccnc2)C(=O)O1 the results were SARS PLpro yeast -6%, Sm TGR block 22µM*, Tb PYK inh 4%, LmPK inhibitor -3% and RE007 growth inh -7%.
Screening COc1ccc(N(Cc2cccs2)C(=O)Nc2ccccc2)cc1 returned Sm TGR block 2% and Tb PYK inh -4%.
CCOC(=O)C1=Nc2ccccc2C1=[N+]=[N-] was read as SARS PLpro yeast -16%, Sm TGR block -5%, Tb PYK inh 3%, NS1 function inh -52%, LmPK inhibitor -1% and RE007 growth inh 0.25µM*.
Screening CNC(=O)/C(=C\c1ccco1)NC(=O)c1ccco1 returned SARS PLpro yeast 2%, Sm TGR block inconclusive, Tb PYK inh -1%, NS1 function inh 1%, LmPK inhibitor 0% and RE007 growth inh 4%.
`CCOc1ccc(-n2cc(-c3ccccc3)c3c(NCCc4ccccc4)ncnc32)cc1` gave Sm TGR block 4% and Tb PYK inh 19%.
O=C(Cn1ncc2c(Cl)cccc21)NCc1cccc(Br)c1 was read as Sm TGR block 11% and Tb PYK inh -5%.
Screening CCCCn1c(=O)[nH]c(=O)c2c1nc(Cn1ncc(Cl)c(Cl)c1=O)n2CCC returned SARS PLpro yeast 2%, Sm TGR block 18µM*, Tb PYK inh -5%, NS1 function inh 14%, LmPK inhibitor -2% and RE007 growth inh 2%.
Cc1ccc(-n2ncc(Br)c(Br)c2=O)cc1 was read as SARS PLpro yeast -6%, Sm TGR block 6.3µM*, Tb PYK inh -1%, NS1 function inh -63%, LmPK inhibitor -5% and RE007 growth inh 16µM*.
O=C(NCc1ccccc1)c1nc(S(=O)(=O)Cc2ccc(F)cc2)ncc1Cl was read as Sm TGR block 5µM* and Tb PYK inh 1%.
CCOC1(NC(=O)c2ccccc2)C(C)=CC(=O)C=C1C was read as SARS PLpro yeast -2%, Sm TGR block 25µM*, Tb PYK inh inconclusive, NS1 function inh 0%, LmPK inhibitor 3% and RE007 growth inh -7%.
`COc1ccccc1NC(=O)CSc1ncc2c(n1)-c1ccccc1N(Cc1ccccc1C)S2(=O)=O` gave Sm TGR block 15% and Tb PYK inh -7%.
